High-throughput results from PubChem BioAssay.
This is a sample that favours compounds with a hit; in the whole collection about 9.4% have one here.
Rab9 prom act: qHTS Assay for Rab9 Promoter Activators. Huh7 Rab9 promoter-luciferase reporter, luminescence, 24 h. Potency, µM (highest dose often 9.22 µM), actives largely listed as activators. actives 2.8% (n = 320,000). AID 485297, 2010; also: nearly all actives have a fitted effect of over 60% in size
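Rab9 promoter-driven luciferase in stably transfected Huh7 cells; 1500 cells/well rested 2 h, exposed to compound in DMSO for 24 h at 37 °C, 5% CO2. Luminescence read 10 min after adding luciferase reagent at ambient temperature.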
NPC1 promoter act: qHTS Assay for NPC1 Promoter Activators | Huh7 NPC1 promoter luciferase reporter, 24 h | Potency, µM (titrated, usually from 9.22 µM), most hits filed as activators | actives 2.4% (n = 320,000) | AID 485313, 2010; also: nearly all actives have a fitted effect of over 60% in size
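Luminescence from an NPC1 promoter-driven luciferase reporter in stably transfected Huh7 cells was measured after 24 h compound treatment at 37 °C, followed by 10 min ambient incubation with luciferase detection reagent.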
ELG1 DNA repair: qHTS screen for small molecules that inhibit ELG1-dependent DNA repair in human embryonic kidney (HEK293T) cells expressing luciferase-tagged ELG1 | HEK293T ELG1-luciferase reporter, luminescence, 16 h; DNA damage induced by 5-fluorouridine | Potency, µM (doses to about 46.1 µM), hits mostly inhibitors | actives 2.3% (n = 330,000); also: nearly all actives have a fitted effect of over 55% in size
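In this reporter screen, reduction of luminescence relative to DMSO vehicle indicated activity. Compounds and 5-fluorouridine were added together to 2,000 cells per well, incubated for 16 hr at 37 °C, then developed with ONE-Glo.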
SMN2 splice enh: qHTS Assay for Enhancers of SMN2 Splice Variant Expression; AID 1458, 2008; HEK293 SMN2-luciferase splicing reporter, luminescence, 30-36 h; Potency, µM (top dose mostly 46.1 µM), actives largely listed as activators; actives 2.8% (n = 210,000); also: nearly all actives have a fitted effect of over 55% in size
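HEK293 cells carry an SMN2 […]–luciferase reporter in which exon 7 inclusion puts luciferase in frame. Cells were plated 10-12 h before compound addition, then incubated 30-36 h at 37C. ONE-Glo luminescence was read; sodium butyrate at 4.5 mM final served as control.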
FLuc modulator: qHTS profiling assay for firefly luciferase inhibitor/activator using purifed enzyme and Km concentrations of substrates (counterscreen for miR-21 project); AID 588342, 2011; purified FLuc, Km substrates, luminescence inhibition; actives 6.9% (n = 360,000); Potency, µM (series often up to 57.5 µM), most hits filed as inhibitors; also: nearly all actives have a fitted effect of over 55% in size
Target sequence (P08659 whole entry, looked up): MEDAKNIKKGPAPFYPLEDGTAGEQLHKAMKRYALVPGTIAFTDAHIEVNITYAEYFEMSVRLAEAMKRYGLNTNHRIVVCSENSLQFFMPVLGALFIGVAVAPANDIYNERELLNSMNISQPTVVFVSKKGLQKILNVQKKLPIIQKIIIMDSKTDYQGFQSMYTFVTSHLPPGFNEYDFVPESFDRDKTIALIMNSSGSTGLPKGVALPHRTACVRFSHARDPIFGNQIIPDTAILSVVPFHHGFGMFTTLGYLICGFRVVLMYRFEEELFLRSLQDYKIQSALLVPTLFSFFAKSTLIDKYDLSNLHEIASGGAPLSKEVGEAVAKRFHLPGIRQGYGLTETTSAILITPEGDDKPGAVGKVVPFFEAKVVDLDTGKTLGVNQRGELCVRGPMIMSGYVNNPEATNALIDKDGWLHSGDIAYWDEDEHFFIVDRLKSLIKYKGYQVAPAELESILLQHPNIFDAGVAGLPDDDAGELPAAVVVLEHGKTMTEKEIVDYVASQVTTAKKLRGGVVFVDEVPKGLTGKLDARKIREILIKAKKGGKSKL
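Purified P. pyralis luciferase (10nM final) with 10uM D-luciferin and 10uM ATP (Km levels) in 50mM Tris acetate pH 7.5, 10mM Mg acetate, 0.01% Tween-20, 0.05% BSA; qHTS 6-point titration, ~60 µM downward; luminescence read.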
ELG1 genotox: qHTS screen for small molecules that induce genotoxicity in human embryonic kidney (HEK293T) cells expressing luciferase-tagged ELG1; HEK293T ELG1-luciferase reporter, luminescence, 16 h; Potency, µM (highest dose often 46 µM), usual class: activators; actives 1.3% (n = 330,000); also: nearly all actives have a fitted effect of over 60% in size
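16 hr compound incubation (37 °C, 5% CO2) of HEK293T cells carrying luciferase-tagged ELG1; luciferase then measured by ONE-Glo luminescence after 30 min at RT.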
A number is an active result; . = inactive; ? = inconclusive; / = no result shown. Calls follow the shape of the dose curve; as a rule, active = well fitted curve in the direction sought with a large enough effect; inconclusive = small, poorly fitted or top-dose-only effect, or another doubt; inactive = no such curve, though single readings can be large; an effect the other way counts as inactive or inconclusive.

SMILES | Rab9 prom act | NPC1 promoter act | ELG1 DNA repair | SMN2 splice enh | FLuc modulator | ELG1 genotox
Cc1c(C(=O)NC(=S)Nc2ccc(NC(=O)c3cccs3)cc2)oc2ccccc12 | . | . | . | . | ? | .
O/N=C\c1cnc(N2CCN(c3ccccc3)CC2)s1 | ? | . | ? | / | 16.9µM | ?
CC(C)c1cc(C(=O)Nc2cccc(Cl)c2)no1 | 0.891µM | 0.891µM | ? | 11.2µM | 0.953µM | ?
Cc1sc(NC(=O)CN(C(=O)c2ccccc2F)C2CCCC2)c(C(N)=O)c1C | . | . | 16µM | / | . | .
C=CCn1c(SCc2c(C)noc2C)nc2ccccc2c1=O | . | . | . | . | . | 10µM
CN(C)C1=NCCN1CC1CCCCC1 | . | . | . | / | . | .
Cc1onc(-c2ccccc2Cl)c1C(=O)N1CCN(c2nc3ccccc3s2)CC1 | . | . | 13µM | . | . | .
O=C1NC(=Nc2ccccc2)S/C1=C/c1cccs1 | ? | ? | ? | ? | 10.7µM | ?
CCC(Cc1ccccc1)NS(=O)(=O)c1c(C)nc2sccn2c1=O (configuration not stated) | . | . | . | / | . | .
Cc1ccc(NC(=O)CSc2ccc(-c3ccccn3)nn2)cc1 | . | . | ? | . | . | ?
Cc1cc2cc(CCNC(=O)c3c(-c4ccccc4Cl)noc3C)c(=O)[nH]c2cc1C | . | . | 13µM | . | . | .
O=C(NCC(c1cccnc1)N1CCN(Cc2ccccc2)CC1)C(=O)Nc1ccc(Cl)cc1 (configuration not stated) | / | / | / | / | . | /
COc1ccc(NC(=O)c2ccc(-c3ccccc3Cl)o2)cc1 | ? | ? | ? | 18µM | 9.5µM | ?
COc1ccc(OC)c(N/C(C)=C/C(=O)c2ccncc2)c1 | . | . | ? | / | . | .
O=C(c1cc(-c2ccc(O)cc2)on1)N1CCN(c2ccc(F)cc2)CC1 | . | . | ? | / | ? | .
CCNc1nc2ccccc2[nH]1 | . | . | . | . | . | .
Cc1ccccc1NC(=O)CCn1nc(-c2ccccc2)c2ccccc2c1=O | / | / | / | / | . | /
Cc1nnc(SCc2ccc(C(=O)O)cc2)s1 | . | . | . | . | . | .
CCn1c(SCC(=O)N(C)c2ccccc2)nc2c([nH]c3ccccc32)c1=O | . | . | . | / | . | .
Cn1c(CN2CCOCC2)nnc1SCC(=O)Nc1ccc([N+](=O)[O-])cc1O | . | . | 13µM | / | . | .
NC(=O)c1sc2nc3c(c(-c4ccco4)c2c1N)CCCC3 | . | . | 9.2µM | / | . | .
Nc1nc(N)nc(COc2ccccc2)n1 | 4.47µM | ? | ? | 11.2µM | ? | ?
Cc1ccc(N(Cc2cccs2)C(=O)c2ccc(OC(C)C)cc2)cc1 | / | / | / | / | . | /
COc1cccc(COc2ccc3c(C)cc(=O)oc3c2)c1 | 2.82µM | 2.24µM | ? | / | 3.01µM | 7.3µM
Cc1c(CCC(=O)NCCC(=O)O)c(=O)oc2c(C)c3oc4c(c3cc12)CCCC4 | . | . | . | / | ? | .
CN1CCN(C(=S)c2ccc(-c3cccc([N+](=O)[O-])c3)o2)CC1 | 2.2µM | 2.2µM | ? | / | 6.7µM | 10µM
C/C=C\C=C/C(=O)Nc1cccc(C2=NOC3(C2)C[C@@H](C(N)=O)N(C(=O)/C=C/CC)C3)c1 (some centres not stated) | . | . | ? | / | 16.9µM | .
Cc1cccc(CNC(=O)CN2CC(C)Sc3ccccc32)c1 (configuration not stated) | / | / | / | / | . | /
COc1cccc(-c2cc(C(=O)N3CCCCC3C)no2)c1 (configuration not stated) | 2.24µM | 1.58µM | ? | 17.8µM | 8.49µM | 9.2µM
COc1ccc(-c2nc(CN3CCC(C(=O)NCCCOC(C)C)CC3)c(C)o2)cc1OC | / | / | / | . | . | /
